Source: PubChem BioAssay
Compounds with a hit are over-represented: about 4.7% of the library has one in this group of screens.
D1 antagonist – Antagonist of Human D 1 Dopamine Receptor: qHTS | activity change, negative = inhibition, % at 10 µM | HEK293 TREx D1 cells, calcium flux, dopamine EC80; hits give low values | 360,000 compounds, 3.2% hits | AID 504652, 2011 | D(1A) dopamine receptor (Homo sapiens), P21728; in the data active means activity change below about -30%; further: on the % scale 0 is the no-effect control and ±100 the full control effect
Target sequence (P21728 whole entry, looked up): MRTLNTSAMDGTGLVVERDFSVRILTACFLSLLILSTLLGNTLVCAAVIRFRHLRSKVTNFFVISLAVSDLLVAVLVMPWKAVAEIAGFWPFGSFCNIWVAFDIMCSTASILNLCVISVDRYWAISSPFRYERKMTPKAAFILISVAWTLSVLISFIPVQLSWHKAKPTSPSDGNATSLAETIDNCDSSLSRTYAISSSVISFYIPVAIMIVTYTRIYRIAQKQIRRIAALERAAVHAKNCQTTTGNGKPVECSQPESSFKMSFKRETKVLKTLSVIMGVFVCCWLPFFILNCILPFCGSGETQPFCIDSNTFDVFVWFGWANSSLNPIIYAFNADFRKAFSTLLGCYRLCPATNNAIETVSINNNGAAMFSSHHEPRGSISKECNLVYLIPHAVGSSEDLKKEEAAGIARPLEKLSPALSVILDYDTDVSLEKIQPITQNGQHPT
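Allosteric or orthosteric antagonism assessed as attenuation of the calcium response to EC80 dopamine, added 180 s after compound, in induced HEK293 Trex D1 cells loaded with no-wash calcium dye.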
D1 PAM – Potentiators of Human D1 Dopamine Receptor: qHTS. 360,000 compounds, 0.036% hits. HEK293 TREx D1 cells, calcium flux, dopamine EC20 potentiation. potentiation, % at 10 µM. D(1A) dopamine receptor (Homo sapiens), P21728; in the data active means potentiation above about 30%; further: 0% is about no effect
TRHR PAM – qHTS for Small Molecule Agonists and Allosteric Enhancers of Human TRH Receptor: Primary Screen for Enhancers; Thyrotropin-releasing hormone receptor (Homo sapiens), P34981; TRHR cells, fluo-8 calcium fluorescence, EC20 TRH enhancement; enhancement, % at 2 µM; 360,000 compounds, 0.66% hits; in the data active means enhancement above about 30%; further: 0% is about no effect
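TRHR-expressing cells loaded with fluo-8 calcium dye were read kinetically (ex 480/em 530) during compound addition, then stimulated with an EC20 of TRH (10 nM final). Enhancement of the Gq-mediated intracellular calcium response was scored.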
TRHR agonist – qHTS for Small Molecule Agonists and Allosteric Enhancers of Human TRH Receptor: Primary Screen for Agonists; TRHR cells, calcium flux fluo-8, FDSS agonist mode; activation, % at 2 µM; 360,000 compounds, 0.18% hits; further: 0% is about no effect
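In this calcium-flux screen, cells bearing human TRHR are dye-loaded with fluo-8, baselined for 10 cycles, then exposed to library compounds; positive kinetic calcium responses during the agonist phase mark hits, with TRH as control.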
D1 agonist – Allosteric Agonists of the Human D1 Dopamine Receptor: qHTS. 360,000 compounds, 1% hits. activation, % at 2 µM. AID 504660, 2011. HEK293 T-REx D1 cells, calcium flux, agonist mode; further: 0% is about no effect
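Agonism was scored from calcium flux recorded over 180 s (1 read/s) after pintool compound addition, following a 10-cycle baseline. Cells were inducible force-coupled HEK293 TREx D1, plated overnight at 30 C and loaded with no-wash calcium dye.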
* hit, by the source's call; ! = not active in a repeat. Unless noted, no stated cut-off is given here; in the data, active means activation above about 30%; inactive means the rest.

SMILES	D1 antagonist	D1 PAM	TRHR PAM	TRHR agonist	D1 agonist
CCn1cc(/C=C(\NC(=O)c2ccccc2F)C(=O)N2CCOCC2)c2ccccc21	-34.2*	-6.5	-3.6	-0.1	-0.4
CN(C)c1ccc(NC(=O)CN2CCC(O)(c3ccccc3)CC2)cc1	-4.6	-4.7	-26.0	-0.9	1.8
COc1ccc(-n2ncc3c(NCc4ccco4)ncnc32)cc1	14.4	-7.1	-6.3	0.4	-0.2
COc1cc(-c2cc(-c3nnco3)c3ccccc3n2)cc(OC)c1OC	-96.3*	-10.2	-1.2	-1.2	0.9
CCC(Oc1ccccc1F)C(=O)N1CCC(c2nc3ccccc3s2)CC1 (stereo unspecified)	-17.5	-1.6	4.5	-0.8	36.3*
N#Cc1nc(Cc2ccccc2)oc1NCc1ccccc1Cl	-36.7*	-5.4	9.7	-1.4	8.6
CC(OC(=O)/C(C#N)=C/c1ccc(N(C)C)cc1)C(=O)NCc1ccco1 (stereo unspecified)	-9.9	1.2	6.6	15.8	35.0*
COc1ccc2oc(=O)c(C(=O)NCCc3c(C)[nH]c4ccc(Br)cc34)cc2c1	-0.1	-3.5	13.1	0.3	-0.7
Cc1c(N=C2SC(CC(=O)Nc3ccccc3)C(=O)N2CCN2CCOCC2)c(=O)n(-c2ccccc2)n1C (stereo unspecified)	-51.5*	-0.7	-4.8	0.2	1.9
CCc1ccc(-n2c(=O)c3c(C)c(C(=O)N(C)C)sc3n(CC(=O)NCC3CCCO3)c2=O)cc1 (stereo unspecified)	4.0	1.4	10.8	-0.2	1.6
CC(=O)c1ccc(OCc2cc(C(=O)N3CCC(c4ccncc4)CC3)no2)cc1	-21.0	-9.2	5.7	0.0	17.8
CCOC(=O)c1ccc2c(c1)nc(SCC(=O)c1ccco1)n2CC	-33.9*	-2.4	-1.8	-0.6	0.0
Cc1cc(NC(=O)CSc2nc3ccccc3n2CC(=O)N2CC(C)CC(C)C2)no1 (stereo unspecified)	-41.3*	0.7	-5.9	-0.1	-1.2
COc1ccc(OC)c(C(C(=O)NC2CCCCC2)N(C(=O)c2ccccn2)c2cccnc2)c1 (stereo unspecified)	19.4	-4.3	-5.9	0.0	3.0
O=C(Nc1cc(C(F)(F)F)ccc1Cl)c1cnn(-c2ccccc2)c1-n1cccc1	3.1	1.1	-2.2	1.9	9.5
COc1cccc(NC(=O)Cn2nc(C)c3c(C)n(-c4ccccc4)nc3c2=O)c1	0.2	-5.8	2.5	-0.8	2.2
CC(C)c1nc(N2CCN(C(=O)c3ccccc3)CC2)c(C#N)c2c1COC(C)(C)C2	-9.1	5.4	-6.5	-0.9	-0.1
O=C(OCC1CCCO1)c1ccc2c(c1)N(Cc1cccc(Cl)c1)C(=O)c1ccccc1S2(=O)=O (stereo unspecified)	-10.4	-0.6	-2.6	0.3	8.0
Cc1cc(NC(=O)CCC(=O)N(c2ccccc2)C(C(=O)NC2CCCC2)c2ccccc2F)no1 (stereo unspecified)	0.2	5.8	-3.1	-0.6	1.4
COc1ccccc1C(=O)Nc1c(C(=O)N(C)c2ccccc2)sc2nc(C)cc(C)c12	-15.4	-3.2	-5.6	-0.9	-0.1
Nc1cnccc1C(=O)O	-3.0	6.0	-5.6	6.4	32.1*
CCCc1cc(=O)n2[nH]c(NCc3cccs3)nc2n1	-36.6*	2.0	-6.0	0.1	6.2
COCCCN(C(=S)Nc1cccc(Cl)c1)C(C)c1ccncc1 (stereo unspecified)	-15.5	7.5	36.6*	0.8	0.5
Cc1ccc(NC(=O)Cn2c(=O)n(CCCCC(=O)NCCc3ccc(Cl)cc3)c(=O)c3ccccc32)cc1	-45.9*	1.6	17.4	0.0	-0.8
COc1ccccc1N1CCN(CC(O)COc2ccc(Cl)c(C)c2)CC1 (stereo unspecified)	-31.2*	-4.9	-1.0	0.5	13.1
